Bioassay records from PubChem BioAssay.
Compounds with a hit are over-represented: about 4% of the library has one in this group of screens.
TWEAK-Fn14 inh: inhibitors of TWEAK-Fn14 interaction signaling. TWEAK-stimulated Fn14 reporter cells, luciferase luminescence, 8 h. inhibition, % at 10 µM. 360,000 compounds, 2% hits; in the data active = inhibition above about 50%
CF NFkB block: cystic fibrosis NF-kB activation inhibition | KKLEB NF-kB-GFP reporter, PAF-induced, GFP fluorescence overnight | inhibition, % at 5 µM | 360,000 compounds, 0.86% hits | AID 588850;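 active = at least 50% inhibition at 5 µM, scaled per plate between neutral and stimulator controls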;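 note: PAF is a Pseudomonas aeruginosa culture filtrate used as stimulus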
TROY NFkB inh: TROY signaling inhibition | Q293 LMP1-TROYcd NF-kB luciferase reporter, 4 h | inhibition, % at 10 µM | 360,000 compounds, 0.98% hits;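 active = compounds whose plate-normalised and pattern-corrected inhibition of the luciferase reporter signal at the single screening dose is 50% or more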
KKLEB cytotox: reduces viability of KKLEB cystic fibrosis airway cells; KKLEB CF airway cells viability, ATPlite luminescence, overnight; active compounds read low; cells stimulated with P. aeruginosa culture filtrate; 360,000 compounds, 0.36% hits; activity change (cytotoxicity), % at 5 µM;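 active = corrected activity change at or below -50% at 5 µM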
HIF-2a block: HIF-2a inhibition; 786-0 RCC cells HIF-2a reporter, luciferase luminescence, overnight; inhibition, % at 18.8 µM; 360,000 compounds, 0.72% hits; AID 624352;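 active = inhibition of the luminescence signal of 40% or more relative to plate controls, in a single-dose primary screen at 18.75 µM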
Peg3 promoter: Peg3 promoter activity inhibition; HeLa PEG-Prom luciferase reporter, luminescence, overnight; 360,000 compounds, 1.7% hits; inhibition, % at 20 µM; AID 588405;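 active = inhibition of at least 50% at 20 µM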
Mdm2 MdmX conf: Mdm2/MdmX (human) interaction inhibition, confirmed; inhibition, % at 8 µM; shares compounds with HIF-2a block; SaOS-2 split-luciferase Mdm2/MdmX complementation, luminescence; 740 compounds, 99% hits;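 active = mean inhibition of the luminescence signal across two replicates at or above 26 percent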
HIF-2a inh conf: confirmation of HIF-2a inhibitors | 1,800 compounds, 56% hits | inhibition, % at 18.8 µM | 786-0 RCC cells, HIF-2a luciferase reporter luminescence, overnight | shares compounds with HIF-2a block | AID 651580;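 active = mean inhibition across four replicates of at least 40 percent at the single tested concentration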
HIF-1a counter: inhibits HIF-1a reporter, a counter-screen for HIF-2a inhibitors. inhibition, % at 18.8 µM. shares compounds with HIF-2a block. 1,800 compounds, 72% hits. MiaPaCa-2 HIF-1a luciferase reporter, desferoxamine, overnight;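 active = mean inhibition of the reporter signal across four replicates at the single tested dose of 50% or more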
Of the large screens only hits and unclear results are named; the others gave an inactive call (follow-up assays come after a bar, where shown).

COc1ccc(/C=N/NC(=O)c2cccc([N+](=O)[O-])c2)c2ccccc12	HIF-2a block 57 | HIF-2a inh conf inactive | HIF-1a counter inactive
Cc1cccc([C@@H]2[C@@H]3C(=O)N(Cc4ccccc4)C(=O)[C@@H]3[C@]3(Cc4ccc(Cl)cc4)C(=O)N(c4ccc(Br)cc4)C(=O)N23)c1	none | Mdm2 MdmX conf 101.7
Fc1ccc(Oc2nc(-c3ccccc3)nnc2C(F)(F)F)cc1	none
CC(C)(C)c1nc(SCC(=O)Nc2nc3c(s2)CCCC3)c2ccccc2n1	none | Mdm2 MdmX conf 101
Cc1ccc(OCC(=O)NNC(=O)C2CCN(c3nccc(C)n3)CC2)cc1	none
CC(C)[C@H](NS(=O)(=O)c1ccccc1)C(=O)OCC(=O)N1N=C(c2ccc(Cl)cc2)CC1c1ccco1 (some centres not stated)	TWEAK-Fn14 inh 56, HIF-2a block 50 | HIF-2a inh conf inactive | HIF-1a counter 89
CN(c1ccccc1)S(=O)(=O)c1ccc(NC(=O)c2nc(S(C)(=O)=O)ncc2Cl)cc1	TWEAK-Fn14 inh 93.2, CF NFkB block 107.8, TROY NFkB inh 71.0, HIF-2a block 64.8, Peg3 promoter 110.6 | Mdm2 MdmX conf 103.2 | HIF-2a inh conf 99.5 | HIF-1a counter 94.1
CC(=O)Nc1ccc(OCc2cccc3ccccc23)cc1	HIF-2a block 88 | HIF-2a inh conf 97 | HIF-1a counter 90
CN1C(=O)C(CC#N)(C2(CC#N)C(=O)N(C)c3ccccc32)c2ccccc21 (configuration not stated)	none
CC(C)(C)c1ccc(OCC(=O)N2CCN(c3ccccn3)CC2)cc1	none
Cc1cc(Cl)ccc1OCC(=O)N1CCCN(C(=O)COc2ccc(Cl)cc2C)CC1	none
CC(C)Cc1ccc(/C=C/C(=O)N2CCCCC2)cc1	none
O=C(CCN1C(=O)/C(=C/c2ccccc2)SC1=S)NNC(=O)c1ccncc1	none
O=C(NCc1cccnc1)/C(=C/c1ccc(-c2ccc(Cl)cc2)o1)S(=O)(=O)c1ccccc1	TWEAK-Fn14 inh 100.3, CF NFkB block 72.6, TROY NFkB inh 75.8, KKLEB cytotox -54.4, HIF-2a block 90.4, Peg3 promoter 100.8 | Mdm2 MdmX conf 102.2 | HIF-2a inh conf 98.7 | HIF-1a counter 103.7
COc1ccc2c(c1)c1ccc3c(c1n2C)C(=O)C=CC3=O	HIF-2a block 78, Peg3 promoter 104 | Mdm2 MdmX conf 102
COc1cc(OC)c(OC)cc1/C=C/c1cc(C(=O)O)c2ccccc2n1	none
S=C(NCCc1ccccc1)N/N=C/c1c(Cl)cccc1Cl	none
CC(C)c1cccc(O)c(=O)c1	none | Mdm2 MdmX conf 97
Clc1ccc(-n2ncc3c(N4CCCCCC4)ncnc32)cc1	TWEAK-Fn14 inh 105, TROY NFkB inh 92, KKLEB cytotox -52, HIF-2a block 66 | HIF-2a inh conf 84 | HIF-1a counter 102
COc1ccc(NC(=O)N(Cc2cc3cc(C)ccc3[nH]c2=O)CC2CCCO2)cc1 (configuration not stated)	none
O=C(Nc1ccc(-c2nc3cccnc3s2)cc1)C1CCCO1 (configuration not stated)	TWEAK-Fn14 inh 99, TROY NFkB inh 60, HIF-2a block 58 | HIF-2a inh conf 69 | HIF-1a counter inactive
CC1CCN(Cc2c(C(=O)N/N=C/c3cc(Br)ccc3O)nnn2-c2nonc2N)CC1	Peg3 promoter 74 | Mdm2 MdmX conf 91
O=C(CSc1ccccc1)NCCCc1ccccc1	none
COc1ccc(/C=C/c2nc3ccccc3c(=O)o2)cc1	TWEAK-Fn14 inh 97, TROY NFkB inh 83, HIF-2a block 43 | HIF-2a inh conf inactive | HIF-1a counter 89
CCc1[nH]nc2c1C(c1ccc(Br)s1)C(C#N)=C(N)O2 (configuration not stated)	HIF-2a block 40.9 | HIF-2a inh conf inactive | HIF-1a counter inactive
CCCCOC(=O)c1ccc(NC(=S)NC(=O)c2c(Br)c(C)nn2C)cc1	HIF-2a block 46 | HIF-2a inh conf 56 | HIF-1a counter inactive
Cc1ccc(F)cc1NC(=O)CCc1c(C)[nH]c(=O)c(C#N)c1C	none
NNC(=O)c1cc2ccccc2cc1O	TWEAK-Fn14 inh 90.9, HIF-2a block 69.5 | HIF-2a inh conf 80.5 | HIF-1a counter 74.5
c1ccc(-c2oc3ncnc(NCCCN4CCOCC4)c3c2-c2ccccc2)cc1	none
CC1CCN(CCC(=O)NN)CC1	none
COc1cccc(NC(=O)c2cc3c(=O)n4ccccc4nc3n(CC(C)C)c2=N)c1	none | Mdm2 MdmX conf 36
Oc1ccc(Br)cc1-c1cc(-c2ccccc2)n[nH]1	none
COC(=O)c1cc(F)c(-n2cncn2)c(F)c1	none
CN1CCN(CC(=O)N2CCn3c4c(c5cc(C6CCCCC6)ccc53)CCCC42)CC1 (configuration not stated)	Peg3 promoter 105 | Mdm2 MdmX conf 103
CSCCC(NC(=O)C1CCC(C)CC1)C(=O)NCCN1CCOCC1 (configuration not stated)	none
O=c1oc(-c2ccccc2)cc2ccccc12	none
CCOc1ccc(/C=C/c2c([N+](=O)[O-])c(=O)n(C)c(=O)n2C)cc1	none
CC(=O)Nc1cc(-c2cccc(C(=O)NCCN(C)C)c2)cn2c(-c3cccc(C(F)(F)F)c3)cnc12	HIF-2a block 95, Peg3 promoter 99 | HIF-2a inh conf inactive | HIF-1a counter 105
CCN(CC)c1ccc(/C=C2/C(=O)ON=C2C)cc1	none
N/C(=N\OS(=O)(=O)c1ccc(Cl)cc1)c1ccncc1	none
COC(=O)[C@@]1(Cc2ccccc2)[C@H]2C(=O)N(Cc3ccccc3)C(=O)[C@H]2[C@H]2CN=C(SCc3ccc(Cl)cc3)N21	none | Mdm2 MdmX conf 103.0
NNC(=O)C1CC(O)CN1S(=O)(=O)c1ccc2ccccc2c1 (configuration not stated)	none
Cc1ccc(NC(=O)CSc2nc3ccccc3c(=O)n2CCCN2CCCCC2)cc1Cl	Peg3 promoter 114 | Mdm2 MdmX conf 103
O=C(c1ccccc1)c1cc(Cl)ccc1N1C(=O)C=CC1=O	CF NFkB block 58.0, HIF-2a block 75.0, Peg3 promoter 105.4 | HIF-2a inh conf 78.4 | HIF-1a counter inactive
CS(=O)(=O)c1ccc(C(=O)Nc2ccc(N3CCOCC3)cc2)c(Cl)c1	none
